Data: PubChem BioAssay AID1159580 (chemical genetic matrix, 2015)
Out of some 5,500 compounds screened, about 2,000 (36%) were called active. Not shown: some 18% with an inconclusive outcome. Rule as the data show it: active = normalized growth mostly below about 0.91 (no sharp cut-off); inconclusive = no clear call, values can overlap the other calls; inactive = mostly above about 0.92. The list shows a part of the results.

Assay: chemical genetic growth profiling, strain panel (AID 1159580);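 also: tested at 20 µM; growth read once vehicle control cultures reached saturation at 30 °C; 1 = growth at the plate median or of vehicle wells; lower values mean less growth of the strain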
Details: growth OD

Measured: normalized growth

CC(C)=CCC[C@](C)(O)C1CC=C(C)CC1 (some centres not stated)
inactive: S. cerevisiae deletion strains, locus YJR043C, strain POL32, stronger effect = lower value 1.01 | S. cerevisiae deletion strains, locus YJR066W, strain TOR1, stronger effect = lower value 0.953 | S. cerevisiae deletion strains, locus YKL009W, strain mrt4, stronger effect = lower value 0.962 | S. cerevisiae deletion strains, locus YKL068W, stronger effect = lower value 1.01 | S. cerevisiae deletion strains, locus YKL085W, strain MDH1 (second series), stronger effect = lower value 0.991 | S. cerevisiae deletion strains, locus YKL085W, strain MDH1, stronger effect = lower value 0.991 | S. cerevisiae deletion strains, locus YKL160W, strain elf1, stronger effect = lower value 1 | S. cerevisiae deletion strains, locus YKR001C, strain vps1, stronger effect = lower value 0.902 | S. cerevisiae deletion strains, locus YKR026C, strain gcn3, stronger effect = lower value 0.976 | S. cerevisiae deletion strains, locus YKR091W, strain srl3, stronger effect = lower value 0.98 | S. cerevisiae deletion strains, locus YLL001W, strain dnm1, stronger effect = lower value 0.992 | S. cerevisiae deletion strains, locus YLL026W, stronger effect = lower value 0.992 | S. cerevisiae deletion strains, locus YLL041C, strain sdh2, stronger effect = lower value 0.997 | S. cerevisiae deletion strains, locus YLR027C, strain aat2, stronger effect = lower value 0.969 | S. cerevisiae deletion strains, locus YLR039C, strain RIC1, stronger effect = lower value 0.964 | S. cerevisiae deletion strains, locus YLR058C, strain SHM2, stronger effect = lower value 1.03 | S. cerevisiae deletion strains, locus YLR102C, strain apc9, stronger effect = lower value 0.986 | S. cerevisiae deletion strains, locus YLR113W, strain HOG1, stronger effect = lower value 1.02 | S. cerevisiae deletion strains, locus YLR221C, strain rsa3, stronger effect = lower value 0.982 | S. cerevisiae deletion strains, locus YLR258W, strain gsy2, stronger effect = lower value 0.978 | S. cerevisiae deletion strains, locus YLR262C, strain YPT6 (second series), stronger effect = lower value 0.998 | S. cerevisiae deletion strains, locus YLR262C, strain YPT6, stronger effect = lower value 0.966 | S. cerevisiae deletion strains, locus YLR268W, strain sec22, stronger effect = lower value 0.991 | S. cerevisiae deletion strains, locus YLR320W, strain mms22, stronger effect = lower value 0.984 | S. cerevisiae deletion strains, locus YLR330W, strain CHS5, stronger effect = lower value 1.02 | S. cerevisiae deletion strains, locus YLR342W, strain FKS1 (second series), stronger effect = lower value 0.995 | S. cerevisiae deletion strains, locus YLR342W, strain FKS1, stronger effect = lower value 0.98 | S. cerevisiae deletion strains, locus YLR357W, strain rsc2, stronger effect = lower value 0.944 | S. cerevisiae deletion strains, locus YLR370C, strain arc18, stronger effect = lower value 0.96 | S. cerevisiae deletion strains, locus YLR371W, strain rom2, stronger effect = lower value 1 | S. cerevisiae deletion strains, locus YLR384C, strain iki3, stronger effect = lower value 0.971 | S. cerevisiae deletion strains, locus YLR418C, strain cdc73, stronger effect = lower value 0.982 | S. cerevisiae deletion strains, locus YML016C, strain PPZ1, stronger effect = lower value 1.01 | S. cerevisiae deletion strains, locus YML032C, strain rad52, stronger effect = lower value 0.992 | S. cerevisiae deletion strains, locus YML120C, strain ndi1, stronger effect = lower value 0.988 | S. cerevisiae deletion strains, locus YML124C, strain tub3, stronger effect = lower value 1 | S. cerevisiae deletion strains, locus YMR058W, strain fet3, stronger effect = lower value 0.97 | S. cerevisiae deletion strains, locus YMR078C, strain ctf18, stronger effect = lower value 0.976 | S. cerevisiae deletion strains, locus YMR125W, strain sto1, stronger effect = lower value 0.967 | S. cerevisiae deletion strains, locus YMR129W, stronger effect = lower value 0.992 | S. cerevisiae deletion strains, locus YMR205C, strain PFK2, stronger effect = lower value 0.983 | S. cerevisiae deletion strains, locus YMR223W, strain ubp8, stronger effect = lower value 0.991 | S. cerevisiae deletion strains, locus YMR231W, strain pep5, stronger effect = lower value 0.965 | S. cerevisiae deletion strains, locus YMR307W, strain GAS1, stronger effect = lower value 1.13 | S. cerevisiae deletion strains, locus YNL067W, strain RPL9B, stronger effect = lower value 1.01 | S. cerevisiae deletion strains, locus YNL071W, strain lat1, stronger effect = lower value 0.98 | S. cerevisiae deletion strains, locus YNL153C, strain GIM3, stronger effect = lower value 1.01 | S. cerevisiae deletion strains, locus YNL183C, strain NPR1, stronger effect = lower value 0.954 | S. cerevisiae deletion strains, locus YNL209W, strain ssb2, stronger effect = lower value 0.98 | S. cerevisiae deletion strains, locus YNL233W, strain BNI4, stronger effect = lower value 1.04 | S. cerevisiae deletion strains, locus YNL248C, strain rpa49, stronger effect = lower value 0.978 | S. cerevisiae deletion strains, locus YNL250W, strain rad50, stronger effect = lower value 1 | S. cerevisiae deletion strains, locus YNL271C, strain bni1, stronger effect = lower value 0.988 | S. cerevisiae deletion strains, locus YNL298W, strain CLA4, stronger effect = lower value 1.01 | S. cerevisiae deletion strains, locus YNL307C, strain MCK1, stronger effect = lower value 0.983 | S. cerevisiae deletion strains, locus YNL322C, strain KRE1 (second series), stronger effect = lower value 0.982 | S. cerevisiae deletion strains, locus YNR049C, strain mso1, stronger effect = lower value 0.979 | S. cerevisiae deletion strains, locus YNR052C, strain pop2, stronger effect = lower value 0.994 | S. cerevisiae deletion strains, locus YOL012C, strain htz1 1.39 | S. cerevisiae deletion strains, locus YOL147C, strain pex11, stronger effect = lower value 0.981 | S. cerevisiae deletion strains, locus YOR001W, strain rrp6, stronger effect = lower value 0.975 | S. cerevisiae deletion strains, locus YOR061W, strain CKA2, stronger effect = lower value 1.03 | S. cerevisiae deletion strains, locus YOR069W, strain VPS5, stronger effect = lower value 1.02 | S. cerevisiae deletion strains, locus YOR070C, strain gyp1, stronger effect = lower value 1.02 | S. cerevisiae deletion strains, locus YOR080W, strain dia2, stronger effect = lower value 0.979 | S. cerevisiae deletion strains, locus YOR083W, strain WHI5, stronger effect = lower value 0.987 | S. cerevisiae deletion strains, locus YOR106W, strain vam3, stronger effect = lower value 0.947 | S. cerevisiae deletion strains, locus YOR136W, strain idh2, stronger effect = lower value 0.992 | S. cerevisiae deletion strains, locus YOR144C, strain elg1, stronger effect = lower value 0.989 | S. cerevisiae deletion strains, locus YOR184W, strain ser1, stronger effect = lower value 0.994 | S. cerevisiae deletion strains, locus YOR231W, strain MKK1, stronger effect = lower value 0.993 | S. cerevisiae deletion strains, locus YOR265W, strain rbl2, stronger effect = lower value 0.98 | S. cerevisiae deletion strains, locus YOR270C, strain vph1, stronger effect = lower value 0.932 | S. cerevisiae deletion strains, locus YOR290C, strain snf2, stronger effect = lower value 0.969 | S. cerevisiae deletion strains, locus YOR316C, strain cot1, stronger effect = lower value 0.986 | S. cerevisiae deletion strains, locus YPL051W, strain arl3, stronger effect = lower value 0.981 | S. cerevisiae deletion strains, locus YPL055C, strain LGE1, stronger effect = lower value 1.04 | S. cerevisiae deletion strains, locus YPL078C, strain atp4, stronger effect = lower value 0.988 | S. cerevisiae deletion strains, locus YPL106C, strain sse1, stronger effect = lower value 0.981 | S. cerevisiae deletion strains, locus YPL240C, strain hsp82, stronger effect = lower value 0.977 | S. cerevisiae deletion strains, locus YPL256C, strain CLN2, stronger effect = lower value 0.99 | S. cerevisiae deletion strains, locus YPR119W, strain clb2, stronger effect = lower value 1.01 | S. cerevisiae deletion strains, locus YPR141C, strain kar3, stronger effect = lower value 1 | S. cerevisiae deletion strains, locus YPR163C, strain tif3, stronger effect = lower value 0.973 | S. cerevisiae deletion strains, locus YPR167C, strain met16, stronger effect = lower value 1.02 | S. cerevisiae deletion strains, strain wtn01, stronger effect = lower value 0.974 | S. cerevisiae strains, strain wild type, stronger effect = lower value 1.02
